# NS1 inh – inhibitors of influenza NS1 protein function; AID 2326; 0.4% of 270,000 active; Potency, µM (highest dose often 46.1 µM); further: actives are rising curves; nearly all actives have a fitted effect of over 50% in size
#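 In this qHTS, NS1 from influenza A is expressed in budding yeast, where it slows growth. Cells are switched from glucose to 2% galactose medium (pH 6.0, -URA), treated with compound, and growth recovery is read at OD600.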
# LmPK inhibitor – blocks Leishmania mexicana pyruvate kinase activity | 0.37% of 290,000 active | Potency, µM (series often up to 57.5 µM), most hits filed as inhibitors | Q27686 | AID 1721 | purified LmPK, Kinase-Glo ATP luminescence, 1 h; active means well fitted curve in the direction sought with a large enough effect; inconclusive means small, poorly fitted or top-dose-only effect, or another doubt; inactive means no such curve, though single readings can be large; an effect the other way counts as inactive or inconclusive
# Target sequence (Q27686 whole entry, looked up): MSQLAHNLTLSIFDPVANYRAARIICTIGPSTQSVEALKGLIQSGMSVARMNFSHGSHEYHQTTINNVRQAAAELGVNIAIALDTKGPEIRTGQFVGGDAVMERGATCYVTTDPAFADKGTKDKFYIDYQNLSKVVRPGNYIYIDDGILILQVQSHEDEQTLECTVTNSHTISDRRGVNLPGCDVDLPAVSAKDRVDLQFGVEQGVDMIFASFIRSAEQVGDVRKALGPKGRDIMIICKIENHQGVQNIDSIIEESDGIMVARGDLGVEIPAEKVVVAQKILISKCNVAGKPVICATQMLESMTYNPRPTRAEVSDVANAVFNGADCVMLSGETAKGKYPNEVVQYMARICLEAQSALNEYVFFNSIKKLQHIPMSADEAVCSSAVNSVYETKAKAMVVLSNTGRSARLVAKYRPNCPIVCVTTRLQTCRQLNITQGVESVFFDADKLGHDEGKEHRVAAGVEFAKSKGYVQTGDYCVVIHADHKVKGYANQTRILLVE
#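 Screened at intermediate enzyme activity to detect both inhibitors and activators: LmPK at 0.1 nM, with a 0.5 nM enzyme column as activation reference. PEP 0.5 mM, ADP 0.1 mM; ATP detected by luminescence after 1 h.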
# SARS PLpro yeast – inhibitors of SARS-CoV papain-like protease in yeast. S. cerevisiae expressing SARS-CoV PLpro, growth rescue. Potency, µM (titrated, usually from 32.9 µM), usual class: activators. 0.19% of 330,000 active; further: nearly all actives have a fitted effect of over 55% in size
# Shiga inhibitor – blocks Shiga toxin action in Vero cells | inhibition, % at 38.7 µM | AID 2315 | 9.2% of 290,000 active | Vero cells, Shiga toxin protein synthesis inhibition reporter; in the data active means inhibition mostly above about 28%, no sharp cut-off; inactive means mostly below about 43%
# CHX counter – affects cycloheximide protein synthesis inhibition readout, counter-screen | cell reporter, cycloheximide protein synthesis inhibition counterscreen | max response, % | 12% of 300,000 active | AID 2314; in the data active means max response mostly above about 13%, no sharp cut-off; inactive means mostly below about 14%; further: read at 38.3 µM for the half of the compounds with a filed dose
# Tb PYK inh – inhibitors of Trypanosoma brucei pyruvate kinase; TbPYK enzyme, Kinase-Glo Plus ATP luminescence, 45 min; Potency, µM (top dose mostly 76.8 µM), actives largely listed as inhibitors; 0.12% of 410,000 active; active means well fitted curve in the direction sought with a large enough effect; inconclusive means small, poorly fitted or top-dose-only effect, or another doubt; inactive means no such curve, though single readings can be large; an effect the other way counts as inactive or inconclusive; further: nearly all actives have a fitted effect of over 50% in size
#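 Luminescent Kinase-Glo Plus end-point after 45 min room-temperature reaction of T. brucei pyruvate kinase started with 130 uM ADP (final). Buffer TEA 50 mM pH 7.2 with KCl, MgCl2, BSA, Tween-20; titration-based qHTS with fitted concentration-effect curves.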
# Numbers stand for hits; - = inactive; ? = inconclusive; . = no result given; + = active, no number; [ ] = dose if it differs, or a comment. Only a selection was taken, and hits are over-represented in it overall. Unless noted, the call rests on the fitted dose curve.
SMILES,NS1 inh,LmPK inhibitor,SARS PLpro yeast,Shiga inhibitor,CHX counter,Tb PYK inh
COc1ccc(S(=O)(=O)N2CC(C)N(C(=O)N3CCOCC3)C2)cc1 (centres undefined),-,-,-,-,-,-
S=c1[nH]nc(-c2ccco2)n1Cc1ccccc1,?,14.1µM,-,-,-,?
Cc1cc(Cl)ccc1OCC(=O)N1CCCCC1,-,-,-,63.8,46.5,-
CC(=O)NNc1ncnc2c1cnn2-c1ccc(C)c(Cl)c1,.,-,-,68,38,-
O=C(N/N=C/C1CC2CCC1C2)c1ccc2c(c1)OCO2 (centres undefined),-,-,-,39.2,40.6,-
CC(=O)Nc1ccc(C2(c3ccc(NC(C)=O)cc3)C(=O)Nc3ccccc32)cc1,.,-,-,-,-,-
COc1ccc(C(=O)N/N=C(/C)c2cccc(NC(=O)C(F)(F)F)c2)cc1,-,-,-,73,37,-
Cn1c(SCc2nc3ccccc3c(=O)[nH]2)nc2ccccc21,-,-,-,-,17,-
CC(=O)Nc1ccc(/C=C(\C#N)C(=O)NC2CCCCC2C)cc1 (centres undefined),.,-,-,-,-,-
CCOc1cc(CNc2ccc(O)cc2)cc(Cl)c1OCc1ccccc1,.,.,.,.,.,-
Cc1ccc(/C=N/Nc2cc(C)nc(N3CCOCC3)n2)cc1,-,-,-,-,-,-
Nc1cc(-c2ccc(Br)cc2)nn1S(=O)(=O)c1ccccc1,-,-,-,-,-,-
Cc1ccc(NC(=O)Cn2nc(N3CCN(c4ccccc4)CC3)ccc2=O)cc1F,.,.,.,.,.,-
CC(C)(C)Cc1c(-c2ccco2)nc2ccc(Cl)cn12,.,.,.,.,.,-
N#Cc1cc2c(nc1SC1CC(=O)N(c3ccccc3)C1=O)CCC2 (centres undefined),-,-,-,115,83,-
Cc1nn(CCC(=O)NNC(=S)Nc2ccc(F)cc2)c(C)c1[N+](=O)[O-],-,-,-,-,-,-
COc1ccc(-c2n[nH]c(=S)n2Cc2ccccc2)cc1,-,?,-,-,-,?
Cc1ccn(CCC(=O)Nc2ccc(-c3ccno3)cc2)n1,-,-,-,-,-,-
Cc1cc(/C=N/NC(=O)C(=O)NCc2ccccn2)c(C)n1-c1ccccc1,-,-,-,46.2,28.0,-
O=C(Nc1ccc(N2CCCC2)cc1)c1cc([N+](=O)[O-])ccc1N1CCOCC1,-,-,-,-,-,?
O=C(Nc1ccccc1F)Nc1ccccc1F,-,?,-,73,35,-
COc1ccccc1CCC(=O)Nc1nc2ccccc2[nH]1,-,-,-,69,40,-
CCN1CCN(c2ccc(N=Cc3ccc(O)cc3O)cc2)CC1,-,-,-,-,-,-
O=C(O)c1ccc(/C=C2\SC(=S)N(Nc3ccccc3)C2=O)cc1,-,?,-,80,24,-
CC(C)CCNC(=S)Nc1ccc2nc3n(c(=O)c2c1)CCCCC3,-,-,-,26.8,-,-
SMILES,NS1 inh,LmPK inhibitor,SARS PLpro yeast,Shiga inhibitor,CHX counter,Tb PYK inh
CC(C)CC(=O)Nc1ccc2oc(-c3cccnc3)nc2c1,-,-,-,-,26,-
Cn1c(SCc2ccc(F)cc2)nnc1-c1cnccn1,-,-,-,60.6,20.2,-
Cc1cccc(NC(=O)NN2CCN(C)CC2)c1C,-,-,-,-,-,-
COc1ccc(/C=C/c2cc(C(=O)O)c3ccccc3n2)cc1,-,11.2µM,-,-,14.6,-
CN1CCN(Cc2c(O)ccc3cc(-c4ccccc4)c(=O)oc23)CC1,.,.,.,.,.,-
O=C(NNc1cccc(Cl)n1)c1c(Cl)cccc1Cl,-,-,-,-,-,.
COc1cc(/C=N/Nc2ccccc2C(F)(F)F)ccc1O,-,-,-,69.2,33.1,-
Cc1cccc(/C=C/C(=O)c2ccc(NC3=NCCCS3)cc2)c1,-,-,-,-,26,-
N#Cc1c(Cl)nsc1NC(=O)c1ccccc1,.,-,-,132,31,-
N#Cc1nc(-c2ccccc2Cl)oc1N1CCOCC1,-,-,-,-,17,-
Cc1c(/C=N/Nc2ccc([N+](=O)[O-])cn2)c2ccccc2n1Cc1ccccc1,-,-,-,-,19.8,-
Cn1nc(C(=O)Nc2nc3ccccc3[nH]2)c2ccccc2c1=O,-,-,-,-,29,-
COc1ccc2oc(=O)c(C(=O)OCc3ccccc3)cc2c1,-,-,-,-,23,-
O=C(Nc1cc(Cl)cc2c1[nH]c1cnccc12)c1cccnc1,.,.,.,-,-,.
Cc1nn(-c2ccc(F)cc2)c(-n2cccc2)c1C(=O)N1CCN(C(=O)c2ccco2)CC1,-,-,-,-,-,-
CC1CN=C(N(C(=O)Nc2ccccc2)C(C)C)S1 (centres undefined),-,-,-,-,-,-
COc1ccc(CCNC(=O)c2ccc3c(c2)N(Cc2cccc(Cl)c2)C(=O)c2ccccc2S3=O)cc1OC (centres undefined),.,.,.,.,.,-
CCN=C1NN=C(c2ccc(C)cc2)CS1,-,-,-,106,38,?
O=[N+]([O-])c1ccc2nc(N3CCCC3)sc2c1,-,-,-,68,29,-
COc1ccc(O)c(C(=O)c2cnc3nc4ccccc4n3c2)c1,-,-,-,-,-,-
O=C(Nc1ccc2ncccc2c1)c1cc(Cl)ccc1Cl,.,-,-,-,44.8,-
S=C(NCc1ccccn1)Nc1ccc(Cl)c(Cl)c1,-,-,-,-,-,-
[N-]=[N+]=NC[C@H](Cc1ccccc1)N1CCN(Cc2ccccc2)CCC1=O,-,-,-,-,-,-
CCN(CC)CCOc1ccc(Cc2ccccc2)cc1,.,.,.,.,.,-
O=C(OCc1ccc(Cl)c(Cl)c1)c1ccc[nH]1,-,-,-,110.8,22.5,-
SMILES,NS1 inh,LmPK inhibitor,SARS PLpro yeast,Shiga inhibitor,CHX counter,Tb PYK inh
CN(C)/C=C(\C#N)C(=O)Nc1ccc(O)cc1F,-,-,-,-,-,-
Cc1c(C2=CCN(S(=O)(=O)c3cccc(Cl)c3)CC2)c2ccccc2n1CC(=O)N1CCCC1,.,.,.,-,-,-
C(=C\c1ccccc1)/CN1CCN(C(c2ccccc2)c2nnnn2-c2ccc3c(c2)OCCO3)CC1 (centres undefined),.,.,.,.,.,-
COc1cc(NC(=O)CSc2nc3nc(C)c(Cc4ccc(C)cc4)c(C)n3n2)cc(OC)c1,.,.,.,.,.,-
Clc1nnc(N/N=C/c2ccccc2)c2ccccc12,-,-,-,-,47,-
O=C(CN1CCCC1=O)NC1CCCc2c1cnn2-c1cc(F)cc(F)c1 (centres undefined),-,-,-,-,22,-
O=C(N/N=C/c1cc(Br)c(O)c(Br)c1O)c1ccc2c(c1)OCCO2,-,-,?,73.0,28.8,-
O=C(Cc1ccccc1)NCCSCc1ccccc1,-,-,-,-,19,-
CN(c1ccccc1)S(=O)(=O)c1ccc(Cl)c(C(=O)Nc2ccc(-c3nc4ccccc4[nH]3)cc2)c1,-,-,-,-,-,-
CC(=O)c1c(C)[nH]c(C2=NNC(=NCc3ccccc3)SC2)c1C,.,-,-,-,-,-
CC(C)C(NS(=O)(=O)c1cccc2nsnc12)C(=O)NC1CCCCC1C (centres undefined),-,-,-,-,-,-
Cc1cc(C(=O)NCc2ccco2)no1,-,-,-,-,-,-
CSC1=NSC2=NC(=O)/C(=C\c3ccc(OC(=O)c4ccco4)cc3)C(=N)N12,-,-,-,34,19,-
O=C(COc1ccccc1)N(Cc1cc2ccccc2[nH]c1=O)CC1CCCO1 (centres undefined),-,-,-,-,24.7,-
